# Earlier results as cited in PubChem BioAssay AID977608.
# About 4,300 (100%) of roughly 4,300 compounds were called active. Cut-off not given; nearly all actives show IC50 up to about 1400 µM. The set was probably picked from earlier hits. The list shows a part of the results.
# Test: protein-ligand inhibition affinities from structures – PDB-derived complexes (AID 977608)
compound,measurement,setting,value
CC(=O)Nc1cccc(C2=CC(C)N(O)c3ccccc32)c1 (stereo unspecified),IC50,"literature IC50, protein: Bromodomain-containing protein 4, PDB entry 4meo",250 µM (active)
N=C1C(NS(=O)(=O)c2ccccc2)C(=O)NC(=O)N1Cc1ccccc1 (stereo unspecified),IC50,"literature IC50, protein: Glucose-1-phosphate thymidylyltransferase (RmlA), PDB entry 3zlk",1.32 µM (active)
same,IC50,"literature IC50, protein: Glucose-1-phosphate thymidylyltransferase (RmlA), PDB entry 4ASP",1.32 µM (active)
C/C(=C\Cc1c(O)c(Cl)c(C)c(C=O)c1O)CC/C=C(\C)[C@H](C)O,IC50,"literature IC50, protein: Alternative oxidase, mitochondrial, PDB entry 3vva",0.00048 µM (active)
CCc1nc(N)nc(N)c1-c1ccc(NCc2cc(F)cc(F)c2)cc1,IC50,"literature IC50, protein: human Renin, PDB entry 2g24",4 µM (active)
N#Cc1csc(NC(=O)CN2C(=O)CCc3ccccc32)c1-c1ncn[nH]1,IC50,"literature IC50, protein: Mitogen-activated protein kinase 10, PDB entry 3rtp",0.007 µM (active)
CC(C)C[C@H](NC(=O)[C@H](C)NC(=O)[C@H](CC(N)=O)NC(=O)[C@H](CCC(=O)O)NC(=O)[C@@H](NC(=O)[C@H](C)NC(=O)[C@@H](NC(=O)[C@H](Cc1cnc[nH]1)NC(=O)[C@@H](N)CO)C(C)C)C(C)C)C(=O)O,IC50,"literature IC50, protein: HLA class I histocompatibility antigen, B-39 alpha chain, PDB entry 4o2e",0.01 µM (active)
H-HVAVENAL-OH,IC50,"literature IC50, protein: HLA class I histocompatibility antigen, B-39 alpha chain, PDB entry 4o2f",0.387 µM (active)
O=C(CC[C@H](NC(=O)c1ccc(C#Cc2ccccc2)cc1)C(=O)NO)NCCCO,IC50,"literature IC50, protein: UDP-3-O-[3-hydroxymyristoyl] N-acetylglucosamine deacetylase, PDB entry 4j3d",0.0053 µM (active)
CCCCn1c(-c2c(C)ccc3[nH]ncc23)c[n+]2c3c(=O)[nH]c(=O)n(C)c3[nH]c12,IC50,"literature IC50, protein: EPH receptor A3, PDB entry 4gk4",0.014 µM (active)
H-AAAAAAA-OH,IC50,"literature IC50, protein: Insulin-degrading enzyme(IDE), PDB entry 2jbu",400 µM (active)
COc1ccc2c(c1)C1=NN(C(=O)CO)[C@H](c3ccc(OC(F)(F)F)c(F)c3)[C@@H]1CC2,IC50,"literature IC50, protein: Receptor-interacting serine/threonine-protein kinase 1 (C34A, C127A, C233A, C240A mutation), PDB entry 4iti",0.44 µM (active)
O=C(O)/C(S)=C/c1c(Cl)ccc(Cl)c1Cl,IC50,"literature IC50, protein: Beta-lactamase 2 BcII MBL, PDB entry 4tyt",0.02 µM (active)
CC(C)C[C@H](C[P+](O)(O)[C@@H](N)CCc1ccccc1)C(=O)N[C@@H](Cc1c[nH]c2ccccc12)C(N)=O,IC50,"literature IC50, protein: Endoplasmic reticulum aminopeptidase 2, PDB entry 4jbs",0.011 µM (active)
O=C1NCc2ccc(Cl)cc21,IC50,"literature IC50, protein: Chymase, PDB entry 4k5z",1000 µM (active)
O=C(c1ccc(O)cc1)N1CCOCC1,IC50,"literature IC50, protein: Heat shock protein HSP 90-alpha, PDB entry 4egh",550 µM (active)
N=Cc1ncc(C(=O)NCc2ccccc2)cn1,IC50,"literature IC50, protein: Protease AVP2, PDB entry 4pid",24 µM (active)
CCOC(=O)COc1cccc(C(=O)c2nonc2N)c1,IC50,"literature IC50, protein: Adenylate cyclase type 10 hsolAC, PDB entry 4oyb",1.6 µM (active)
COc1cccc(C(=O)c2nonc2N)c1,IC50,"literature IC50, protein: Adenylate cyclase type 10 hsolAC, PDB entry 4oym",11 µM (active)
Nc1nonc1C(=O)c1ccccc1,IC50,"literature IC50, protein: Adenylate cyclase type 10 hsolAC, PDB entry 4oyi",19 µM (active)
Nc1nonc1C(=O)c1cccc(OCc2nc3ccccc3[nH]2)c1,IC50,"literature IC50, protein: Adenylate cyclase type 10 hsolAC, PDB entry 4oya",0.36 µM (active)
CCCCCCCCCCCCCCCn1cc[n+](CC(O)([P+](O)(O)O)[P+](O)(O)O)c1,IC50,"literature IC50, protein: Squalene synthase, HsSQS, PDB entry 3wci",0.27 µM (active)
CCCCn1cc[n+](CC(O)([P+](O)(O)O)[P+](O)(O)O)c1,IC50,"literature IC50, protein: Farnesyl pyrophosphate synthase, PDB entry 4ga3",0.03 µM (active)
CCCCCCCCCCCCCCCn1cc[n+](CC([P+](O)(O)O)[P+](O)(O)O)c1,IC50,"literature IC50, protein: Squalene synthase, HsSQS, PDB entry 3wcl",0.26 µM (active)
same,IC50,"literature IC50, protein: Squalene synthase, TcSQS, PDB entry 3wcg",0.14 µM (active)
FC(F)(F)c1ccc(CNc2ccc(Cc3c[nH]c4ncccc34)cn2)cc1,IC50,"literature IC50, protein: Mast/stem cell growth factor receptor Kit, PDB entry 4hvs",0.016 µM (active)
COc1cnc2[nH]cc(Cc3ccc(NCc4ccc(C(F)(F)F)cc4)nc3)c2c1,IC50,"literature IC50, protein: Macrophage colony-stimulating factor 1 receptor (C667T, C830S, C907T mutation), PDB entry 4hw7",0.062 µM (active)
S=CNc1ccc2oc(C3=NCCN3)cc2c1,IC50,"literature IC50, protein: Chitinase A(W275G mutant), PDB entry 3as3",160 µM (active)
C[C@@H]1NC(=O)[C@@H]2CSSC[C@H](NC(=O)CN)C(=O)N[C@@H](CSSC[C@@H](C(N)=O)NC(=O)[C@H](CCCNC(N)N)NC(=O)[C@H](Cc3c[nH]c4ccccc34)NC1=O)C(=O)N[C@@H](CO)C(=O)N[C@@H](CC(=O)O)C(=O)N1CCC[C@H]1C(=O)N[C@@H](CCCNC(N)N)C(=O)N2,IC50,"literature IC50, protein: nicotinic acetylcholine receptor homolog AChBP, PDB entry 2c9t",0.033 µM (active)
CC(C)C[C@H]1NC(=O)[C@@H](Cc2c[nH]c3ccccc23)NC(=O)[C@@H](CCC(N)=O)NC(=O)[C@@H](Cc2c[nH]c3ccccc23)NC(=O)[C@@H](CCC(=O)O)NC(=O)[C@H]2CCCN2C(=O)[C@@H](CO)NC(=O)[C@@H](CCC(=O)O)NC(=O)[C@H](NC(=O)[C@@H](C)NC(=O)CNC(=O)[C@H](N)CCCCN)CSSC[C@H](C(=O)N[C@H](C)C(=O)N[C@H](C)C(=O)O)NC1=O,IC50,"literature IC50, protein: gp41 N-peptide, PDB entry 2r3c",2.2 µM (active)
CC(=O)NCC(=O)N[C@H](C)C(=O)N[C@@H]1CSSC[C@H](C(=O)N[C@H](C)C(=O)N[C@H](C)C(=O)O)NC(=O)[C@@H](CC(C)C)NC(=O)[C@@H](Cc2c[nH]c3ccccc23)NC(=O)[C@@H](C)NC(=O)[C@@H](Cc2c[nH]c3ccccc23)NC(=O)[C@@H](CCC(=O)O)NC(=O)[C@@H](CCCNC(N)N)NC(=O)[C@@H](Cc2cnc[nH]2)NC(=O)[C@@H](CCCNC(N)N)NC(=O)[C@@H](C)NC(=O)[C@@H](CCC(=O)O)NC1=O,IC50,"literature IC50, protein: IQN17, PDB entry 1czq",29 µM (active)
